The results in this text go back to PubChem BioAssay (EPA / NIEHS).

Several values for one entry are separate records, joined by “and”; a condition that tells them apart may be missing. Equal values may be shown once. Results filed as inconclusive are left out. Some structures have more than one record in an assay (separate samples or runs), and their calls can disagree. Activity calls are given as the source filed them. How the source made its calls: active means hit-call score of the fitted dose curve at least 0.9, where 1 is the maximum; inconclusive means response in the unintended direction; inactive means score below 0.9.

Assay [1] deals with turtle Estrogen Receptor (ERa), gene 101933533. The assay can be described thus: ATG_trERa_XSP2: Attagene TRANS-FACTORIAL Multi-Species (XSP2) HepG2 Assay for turtle Estrogen Receptor (ERa) (AID 2283812).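 Further: actives raise reporter signal above DMSO so AC50 reflects agonist activity.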 In a few lines:
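Readout is reporter mRNA quantified by RT-PCR with capillary electrophoresis after 24 h compound exposure, increase relative to DMSO. Uses transiently transfected human HepG2 liver cells carrying a chimeric turtle ERa-Gal4 receptor driving GAL4-UAS reporters.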

In assay [2] the target is Estrogen receptor beta (Homo sapiens) (UniProt Q92731). The assay can be described thus: ATG_hERb_XSP2: Attagene TRANS-FACTORIAL Multi-Species (XSP2) HepG2 Assay for human Estrogen Receptor (ERb) (AID 2283813).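 Further: actives raise reporter mRNA above DMSO so AC50 reflects agonist induction.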 In a few lines: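 Transient TRANS reporter system in HepG2: after 24 h of chemical, RNA is reverse-transcribed, reporter cDNA amplified, FAM-labelled and sized by capillary electrophoresis. Induction of the human ERb-Gal4 reporter is measured relative to DMSO.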

Assay [3] deals with zebrafish Estrogen Receptor (ER1), esr1 (gene 259252) (UniProt P57717). The assay can be described thus: ATG_zfER1_XSP2: Attagene TRANS-FACTORIAL Multi-Species (XSP2) HepG2 Assay for zebrafish Estrogen Receptor (ER1) (AID 2283816). In a few lines: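 After 24 h compound exposure, RNA from transfected HepG2 cells was reverse-transcribed and reporter transcripts resolved by capillary electrophoresis. The TRANS format reads exogenous zebrafish ER1-Gal4 chimera activity on GAL4-UAS elements; gain of signal against DMSO.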

Assay [4] addresses chicken Estrogen Receptor (ERa), ESR1 (gene 396099) (UniProt P06212). The assay can be described thus: ATG_chERa_XSP2: Attagene TRANS-FACTORIAL Multi-Species (XSP2) HepG2 Assay for chicken Estrogen Receptor (ERa) (AID 2283817).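 Further: actives raise reporter signal above DMSO so AC50 reflects ER activation.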 The procedure, abridged:
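Readout: fluorescent reporter-transcript fragments resolved by capillary electrophoresis after RT-PCR and HpaI cut. Chicken ERa-Gal4 fusion in transiently transfected HepG2, dosed for 24 h; activity taken as increase over DMSO baseline.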

Assay [5] has as its target GAL4 Transcription Factor (Internal Marker), GAL4 (gene 855828) (UniProt P04386). The assay can be described thus: ATG_GAL4_XSP2: Attagene TRANS-FACTORIAL Multi-Species (XSP2) HepG2 Assay for GAL4 Transcription Factor (Internal Marker) (AID 2283814).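 Further: GAL4 reporter mRNA background control in MRTU transfected cells not a receptor target.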 The procedure, abridged:
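Background-control readout: gain-of-signal fitted against DMSO. After 24 h exposure of transfected HepG2 (MRTU, GAL4-UAS reporters; 3 nM 6-alpha-fluorotestosterone, 1.5 nM norgestrel present), transcripts quantified by RT-PCR and capillary electrophoresis fluorescence.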

In assay [6] the test system is zebrafish Estrogen Receptor (ER2a), gene 317734. The assay can be described thus: ATG_zfER2a_XSP2: Attagene TRANS-FACTORIAL Multi-Species (XSP2) HepG2 Assay for zebrafish Estrogen Receptor (ER2a) (AID 2283818).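 Further: hits raise reporter mRNA so AC50 reflects activation of zebrafish ER2a.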 The procedure, abridged: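 Multiplexed trans-reporter readout: RT-PCR then capillary electrophoresis of reporter transcripts after 24 h compound treatment. Human HepG2 carries transfected zebrafish ER2a-Gal4 chimera; 3 nM 6-alpha-fluorotestosterone plus 1.5 nM norgestrel present. Induction scored against DMSO.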

The nature of assay [7]: ATG_M_19_XSP1: Attagene TRANS-FACTORIAL Multi-Species (XSP1) HepG2 Assay for M19 Transcription Factor (Internal Marker) (AID 2283798). The procedure, abridged: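 Readout is reporter mRNA induction quantified via RT-PCR, 6-FAM labeling, HpaI digestion and capillary electrophoresis, fitted in the positive direction versus DMSO baseline. Transfected HepG2 cells exposed 24 h, medium including 3 nM 6-alpha-fluorotestosterone.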

A short description of assay [8]: ATG_M_32_XSP1: Attagene TRANS-FACTORIAL Multi-Species (XSP1) HepG2 Assay for M32 Transcription Factor (Internal Marker) (AID 2283799). The procedure, abridged:
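Reporter transcripts from the M32 internal-control unit measured by RT-PCR, FAM labelling, HpaI digestion and capillary electrophoresis after 24 h compound exposure of transfected HepG2, 3 nM 6-alpha-fluorotestosterone included; DMSO baseline, positive-direction fit.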

Assay [9] addresses frog Thyroid hormone Receptor alpha (TRa), thra-a (gene 397942) (UniProt P15204). The assay can be described thus: ATG_frTRa_XSP1: Attagene TRANS-FACTORIAL Multi-Species (XSP1) HepG2 Assay for frog Thyroid hormone Receptor alpha (TRa) (AID 2283804). The procedure, abridged:
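Reporter transcript induction, measured by RT-PCR with 6-FAM labelling and capillary electrophoresis, 24 hr after dosing transiently transfected HepG2 cells expressing a frog TRa-GAL4 fusion; medium contained 3 nM 6-alpha-fluorotestosterone; increase over DMSO scored.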

In assay [10] the test system is turtle Thyroid Hormone Receptor, alpha (TRa), gene 101949057. The assay can be described thus: ATG_trTRa_XSP1: Attagene TRANS-FACTORIAL Multi-Species (XSP1) HepG2 Assay for turtle Thyroid Hormone Receptor, alpha (TRa) (AID 2283806). The procedure, abridged:
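After 24 h chemical exposure, reporter transcripts were measured by RT-PCR with fluorescent primer extension, HpaI digestion and capillary electrophoresis. Cells were transiently transfected HepG2 expressing exogenous NR-Gal4 chimeras; medium contained 3 nM 6-alpha-fluorotestosterone; fitted upward relative to DMSO.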

The target of assay [11] is zebrafish Thyroid Hormone Receptor beta (TRb), thrb (gene 30607) (UniProt Q9PVE4). The assay can be described thus: ATG_zfTRb_XSP1: Attagene TRANS-FACTORIAL Multi-Species (XSP1) HepG2 Assay for zebrafish Thyroid Hormone Receptor beta (TRb) (AID 2283809). The procedure, abridged: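 HepG2 cells transiently transfected with multiplexed GAL4-UAS reporter units expressing chimeric zebrafish TRb–Gal4. Dosed 24 h with 3 nM 6-alpha-fluorotestosterone present; reporter mRNA measured by RT-PCR, HpaI digestion and capillary electrophoresis; gain of signal versus DMSO.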

Assay [12] is described as follows: ATG_XTT_Cytotoxicity_XSP1: Cytotoxicity Assessment in the Attagene TRANS-FACTORIAL Multi-Species (XSP1) HepG2 Assay (AID 2283810). The procedure, abridged: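 XTT viability readout taken at 24 hours post-dosing in HepG2 liver cells co-treated with 3 nM 6-alpha-fluorotestosterone. Signal loss relative to DMSO controls reflects cytotoxicity.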
Assay [13] deals with turtle Androgen Receptor (AR), gene 101947425. The assay can be described thus: ATG_trAR_XSP2: Attagene TRANS-FACTORIAL Multi-Species (XSP2) HepG2 Assay for turtle Androgen Receptor (AR) (AID 2283815).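 Further: potency for gain of reporter signal meaning activation above DMSO baseline.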 The procedure, abridged: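 Reporter transcripts were quantified via RT-PCR and capillary electrophoresis and fitted upward against DMSO. Transiently transfected human HepG2 cells carrying NR-Gal4 chimeras were exposed 24 h, with 3 nM 6-alpha-fluorotestosterone plus 1.5 nM norgestrel added.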

For assay [14], the system named is zebrafish Peroxisome Proliferator-activated Receptor gamma (PPARg), gene 557037. The assay can be described thus: ATG_zfPPARg_XSP1: Attagene TRANS-FACTORIAL Multi-Species (XSP1) HepG2 Assay for zebrafish Peroxisome Proliferator-activated Receptor gamma (PPARg) (AID 2283801). In a few lines:
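Trans-activation readout of chimeric zebrafish PPARg–GAL4 in transiently transfected human HepG2 cells, 24 h chemical exposure (medium includes 3 nM 6-alpha-fluorotestosterone). Reporter transcripts measured by RT-PCR and capillary electrophoresis, fitted as gain over DMSO.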

For assay [15], the target named is human Thyroid hormone Receptor alpha (TRa), THRA (gene 7067) (UniProt P10827). The assay can be described thus: ATG_hTRa_XSP1: Attagene TRANS-FACTORIAL Multi-Species (XSP1) HepG2 Assay for human Thyroid hormone Receptor alpha (TRa) (AID 2283805). In a few lines:
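Reporter transcripts from the human TRa-Gal4 TRANS unit quantified by RT-PCR, fluorescent labeling and capillary electrophoresis after 24 hours of chemical exposure in transfected HepG2 cells; medium contains 3 nM 6-alpha-fluorotestosterone. Positive direction fit against DMSO.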

The target of assay [16] is zebrafish Thyroid Hormone Receptor alpha (TRa), thraa (gene 30670) (UniProt Q98867). The assay can be described thus: ATG_zfTRa_XSP1: Attagene TRANS-FACTORIAL Multi-Species (XSP1) HepG2 Assay for zebrafish Thyroid Hormone Receptor alpha (TRa) (AID 2283807). The procedure, abridged: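 Reporter transcripts driven by a chimeric zebrafish TRa–Gal4 protein were measured by RT-PCR with fluorescent labelling and capillary electrophoresis. These came from transiently transfected HepG2 cells after 24 h chemical exposure, with 3 nM 6-alpha-fluorotestosterone added; baseline was DMSO.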

Assay [17] deals with human Thyroid hormone Receptor beta (TRb), THRB (gene 7068) (UniProt P10828). The assay can be described thus: ATG_hTRb_XSP1: Attagene TRANS-FACTORIAL Multi-Species (XSP1) HepG2 Assay for human Thyroid hormone Receptor beta (TRb) (AID 2283808). In a few lines: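 Readout is reporter mRNA induction measured by RT-PCR, fluorescent labelling and capillary electrophoresis, fitted upward relative to DMSO. Transiently transfected human HepG2 cells expressing NR-Gal4 chimeras were dosed for 24 h, medium containing 3 nM 6-alpha-fluorotestosterone.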
human Thyroid hormone Receptor beta (TRb), THRB (gene 7068), sequence (P10828 whole entry, looked up, the tested form may be a part): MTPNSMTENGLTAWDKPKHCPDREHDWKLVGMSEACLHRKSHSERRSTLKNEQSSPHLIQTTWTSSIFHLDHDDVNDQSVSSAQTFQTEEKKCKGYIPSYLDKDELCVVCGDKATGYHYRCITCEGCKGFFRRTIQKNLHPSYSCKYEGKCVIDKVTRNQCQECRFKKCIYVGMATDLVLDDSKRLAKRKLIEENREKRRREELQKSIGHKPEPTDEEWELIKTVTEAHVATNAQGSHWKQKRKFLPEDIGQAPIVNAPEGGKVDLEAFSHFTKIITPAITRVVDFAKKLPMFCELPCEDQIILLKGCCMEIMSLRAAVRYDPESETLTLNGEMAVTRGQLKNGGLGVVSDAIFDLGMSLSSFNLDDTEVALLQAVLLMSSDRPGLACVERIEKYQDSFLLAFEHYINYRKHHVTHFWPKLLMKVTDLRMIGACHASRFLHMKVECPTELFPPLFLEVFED

chicken Estrogen Receptor (ERa), ESR1 (gene 396099), sequence (P06212 whole entry, looked up, the tested form may be a part): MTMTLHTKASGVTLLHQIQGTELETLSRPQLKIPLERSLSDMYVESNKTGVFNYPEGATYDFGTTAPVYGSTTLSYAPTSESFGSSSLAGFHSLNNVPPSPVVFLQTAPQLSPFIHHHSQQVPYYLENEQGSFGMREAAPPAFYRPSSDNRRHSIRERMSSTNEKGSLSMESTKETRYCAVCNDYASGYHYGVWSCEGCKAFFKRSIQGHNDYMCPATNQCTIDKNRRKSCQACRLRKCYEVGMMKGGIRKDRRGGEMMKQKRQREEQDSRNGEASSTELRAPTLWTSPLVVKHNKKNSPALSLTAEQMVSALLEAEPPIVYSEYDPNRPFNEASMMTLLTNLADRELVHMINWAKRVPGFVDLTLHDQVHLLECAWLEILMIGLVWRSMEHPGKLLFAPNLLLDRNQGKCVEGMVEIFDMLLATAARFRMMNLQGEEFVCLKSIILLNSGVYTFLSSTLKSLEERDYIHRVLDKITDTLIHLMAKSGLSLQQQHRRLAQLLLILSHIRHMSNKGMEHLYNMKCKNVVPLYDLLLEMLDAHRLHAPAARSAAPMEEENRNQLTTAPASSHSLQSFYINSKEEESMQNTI
GAL4 Transcription Factor (Internal Marker), GAL4 (gene 855828), sequence (P04386 whole entry, looked up, the tested form may be a part): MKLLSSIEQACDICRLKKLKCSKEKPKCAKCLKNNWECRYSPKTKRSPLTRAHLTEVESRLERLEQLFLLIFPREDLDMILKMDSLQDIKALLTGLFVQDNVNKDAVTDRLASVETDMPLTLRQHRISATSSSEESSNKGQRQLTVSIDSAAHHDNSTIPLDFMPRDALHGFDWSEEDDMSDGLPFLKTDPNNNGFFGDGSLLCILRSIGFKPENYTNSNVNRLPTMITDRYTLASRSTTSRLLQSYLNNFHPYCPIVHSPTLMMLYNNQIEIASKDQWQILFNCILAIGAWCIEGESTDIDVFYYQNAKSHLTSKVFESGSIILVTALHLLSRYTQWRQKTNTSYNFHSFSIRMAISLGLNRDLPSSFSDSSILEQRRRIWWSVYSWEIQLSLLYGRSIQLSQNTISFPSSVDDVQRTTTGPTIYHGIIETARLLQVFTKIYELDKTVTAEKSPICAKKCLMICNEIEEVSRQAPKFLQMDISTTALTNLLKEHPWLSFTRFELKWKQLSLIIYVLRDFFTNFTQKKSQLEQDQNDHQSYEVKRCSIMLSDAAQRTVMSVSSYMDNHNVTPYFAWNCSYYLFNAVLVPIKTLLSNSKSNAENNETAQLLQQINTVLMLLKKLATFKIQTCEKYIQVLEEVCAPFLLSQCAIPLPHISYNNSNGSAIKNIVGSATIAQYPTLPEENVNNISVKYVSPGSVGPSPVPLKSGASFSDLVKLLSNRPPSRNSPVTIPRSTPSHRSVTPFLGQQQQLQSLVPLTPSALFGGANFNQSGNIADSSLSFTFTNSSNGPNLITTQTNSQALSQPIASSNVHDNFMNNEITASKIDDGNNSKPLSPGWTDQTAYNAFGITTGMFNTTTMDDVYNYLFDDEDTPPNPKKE
zebrafish Estrogen Receptor (ER1), esr1 (gene 259252), sequence (P57717 whole entry, looked up, the tested form may be a part): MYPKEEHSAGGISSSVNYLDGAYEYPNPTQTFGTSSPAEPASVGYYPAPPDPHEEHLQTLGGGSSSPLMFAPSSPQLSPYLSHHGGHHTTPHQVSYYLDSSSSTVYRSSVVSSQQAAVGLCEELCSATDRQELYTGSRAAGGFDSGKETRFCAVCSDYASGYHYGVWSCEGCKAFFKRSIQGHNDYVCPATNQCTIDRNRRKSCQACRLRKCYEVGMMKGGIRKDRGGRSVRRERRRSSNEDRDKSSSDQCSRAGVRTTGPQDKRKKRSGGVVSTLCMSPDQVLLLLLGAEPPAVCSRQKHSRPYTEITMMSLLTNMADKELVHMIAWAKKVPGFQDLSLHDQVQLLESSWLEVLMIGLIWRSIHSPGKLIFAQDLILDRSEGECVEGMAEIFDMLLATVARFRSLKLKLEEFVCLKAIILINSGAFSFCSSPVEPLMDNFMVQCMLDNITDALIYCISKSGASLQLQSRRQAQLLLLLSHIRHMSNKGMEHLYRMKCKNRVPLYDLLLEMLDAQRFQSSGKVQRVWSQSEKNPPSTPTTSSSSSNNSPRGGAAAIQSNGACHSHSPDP
Estrogen receptor beta (Homo sapiens), sequence (Q92731 whole entry, looked up, the tested form may be a part): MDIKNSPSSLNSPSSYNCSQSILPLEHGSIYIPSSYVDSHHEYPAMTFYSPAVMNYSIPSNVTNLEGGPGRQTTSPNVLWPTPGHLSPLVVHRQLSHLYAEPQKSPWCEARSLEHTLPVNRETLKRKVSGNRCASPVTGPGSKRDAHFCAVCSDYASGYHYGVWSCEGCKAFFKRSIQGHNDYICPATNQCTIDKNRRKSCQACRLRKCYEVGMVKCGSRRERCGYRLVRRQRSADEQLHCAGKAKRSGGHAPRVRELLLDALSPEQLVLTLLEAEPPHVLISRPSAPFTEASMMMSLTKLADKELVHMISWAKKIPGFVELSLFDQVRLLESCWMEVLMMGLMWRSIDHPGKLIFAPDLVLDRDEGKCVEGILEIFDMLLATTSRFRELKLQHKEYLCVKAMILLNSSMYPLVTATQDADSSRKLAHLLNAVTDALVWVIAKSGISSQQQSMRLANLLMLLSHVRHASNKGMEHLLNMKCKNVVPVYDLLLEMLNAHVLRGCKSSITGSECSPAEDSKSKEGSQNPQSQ
zebrafish Thyroid Hormone Receptor beta (TRb), thrb (gene 30607), sequence (Q9PVE4 whole entry, looked up, the tested form may be a part): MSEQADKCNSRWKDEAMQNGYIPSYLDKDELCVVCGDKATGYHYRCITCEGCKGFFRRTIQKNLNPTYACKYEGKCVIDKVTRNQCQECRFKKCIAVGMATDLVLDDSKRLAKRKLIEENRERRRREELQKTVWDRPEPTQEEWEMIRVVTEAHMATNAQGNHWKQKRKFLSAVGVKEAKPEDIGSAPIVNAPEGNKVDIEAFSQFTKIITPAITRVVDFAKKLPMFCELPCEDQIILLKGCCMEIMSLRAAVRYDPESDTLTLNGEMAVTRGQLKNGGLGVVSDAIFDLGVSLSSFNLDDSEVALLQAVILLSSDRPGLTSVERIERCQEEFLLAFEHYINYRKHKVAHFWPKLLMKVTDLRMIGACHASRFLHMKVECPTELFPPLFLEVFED
frog Thyroid hormone Receptor alpha (TRa), thra-a (gene 397942), sequence (P15204 whole entry, looked up, the tested form may be a part): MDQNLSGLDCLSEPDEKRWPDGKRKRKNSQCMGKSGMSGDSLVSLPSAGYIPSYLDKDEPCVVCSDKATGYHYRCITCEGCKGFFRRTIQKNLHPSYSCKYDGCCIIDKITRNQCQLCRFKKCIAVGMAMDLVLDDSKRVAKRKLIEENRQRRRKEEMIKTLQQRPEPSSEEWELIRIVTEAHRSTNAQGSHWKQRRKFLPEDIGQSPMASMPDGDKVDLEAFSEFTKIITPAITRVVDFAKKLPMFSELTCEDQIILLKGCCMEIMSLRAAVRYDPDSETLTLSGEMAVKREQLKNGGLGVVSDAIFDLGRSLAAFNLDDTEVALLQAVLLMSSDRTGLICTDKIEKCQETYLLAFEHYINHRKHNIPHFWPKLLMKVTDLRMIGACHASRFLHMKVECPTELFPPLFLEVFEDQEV
human Thyroid hormone Receptor alpha (TRa), THRA (gene 7067), sequence (P10827 whole entry, looked up, the tested form may be a part): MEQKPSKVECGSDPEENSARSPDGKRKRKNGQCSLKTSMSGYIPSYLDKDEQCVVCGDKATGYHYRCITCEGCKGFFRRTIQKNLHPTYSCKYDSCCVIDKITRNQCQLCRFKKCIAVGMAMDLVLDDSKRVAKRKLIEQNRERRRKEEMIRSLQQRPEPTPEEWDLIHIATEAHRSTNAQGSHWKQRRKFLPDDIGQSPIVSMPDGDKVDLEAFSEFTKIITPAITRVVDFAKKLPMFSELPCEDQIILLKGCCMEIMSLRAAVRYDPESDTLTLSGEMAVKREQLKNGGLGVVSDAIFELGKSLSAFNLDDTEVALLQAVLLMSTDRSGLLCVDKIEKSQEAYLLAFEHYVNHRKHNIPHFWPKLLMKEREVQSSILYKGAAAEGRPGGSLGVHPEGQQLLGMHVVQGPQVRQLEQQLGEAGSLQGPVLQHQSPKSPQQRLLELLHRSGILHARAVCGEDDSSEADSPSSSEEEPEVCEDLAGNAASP
zebrafish Thyroid Hormone Receptor alpha (TRa), thraa (gene 30670), sequence (Q98867 whole entry, looked up, the tested form may be a part): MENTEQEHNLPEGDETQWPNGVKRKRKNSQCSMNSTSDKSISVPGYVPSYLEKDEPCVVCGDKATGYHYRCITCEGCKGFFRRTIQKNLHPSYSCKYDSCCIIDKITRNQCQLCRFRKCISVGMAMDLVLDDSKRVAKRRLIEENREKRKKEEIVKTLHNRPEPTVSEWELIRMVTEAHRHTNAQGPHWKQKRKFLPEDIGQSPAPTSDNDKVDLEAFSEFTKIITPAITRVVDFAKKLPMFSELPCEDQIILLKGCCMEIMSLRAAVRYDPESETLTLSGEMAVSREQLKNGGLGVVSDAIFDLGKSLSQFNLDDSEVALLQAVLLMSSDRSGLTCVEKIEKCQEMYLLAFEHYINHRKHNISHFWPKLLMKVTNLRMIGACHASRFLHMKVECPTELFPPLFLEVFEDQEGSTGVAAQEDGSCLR

Regarding `Oc1ccc2ccc3cccc4ccc1c2c34`, the AC50 was 8.33 µM (active) and 5.18 µM (active) in [1]; 1.64 µM (active) and 1.79 µM (active) in assay [2]; 5.13 µM (active) in [3]; 9.01 µM (active) and 2.69 µM (active) in assay [4]. In addition, the compound was called inactive in [3].

With `CC(C)(C)C(O)(CCc1ccc(Cl)cc1)Cn1cncn1` (configuration not stated), the compound was classed as inactive in [1], in assay [5], in assay [3], in [4] and in [6]. The AC50 in assay [6] was 25.8 µM (active).

As to `O=[N+]([O-])c1ccc(Oc2ccc(Cl)cc2Cl)cc1`, the call in [1], in [2], in assay [3], in [4] and in assay [6] was inactive.

On to `c1ccc2c(c1)-c1cccc3cccc-2c13`, for which the compound was called inactive in [1], in assay [2], in [5], in assay [3], in assay [4] and in [6]. Besides, the AC50 in [4] is 27.7 µM (active).

As to `CCC(C)c1ccc(O)cc1` (configuration not stated), the half-maximal activity concentration (AC50) in assay [1] is 6.55 µM (active) and 1.91 µM (active); in assay [2], 5.47 µM (active) and 2.25 µM (active); in assay [3], 37.7 µM (active) and 28.7 µM (active); in [4], 6.12 µM (active) and 3.68 µM (active); in assay [6] it was 14.5 µM (active) and 3.22 µM (active). Also, the compound was classed as inactive in assay [5].

Take `C[C@]12C=CC3=C4CCC(=O)C=C4CC[C@H]3[C@@H]1CC[C@@H]2O`: the outcome in assay [7], in assay [8], in assay [9], in assay [10], in [11] and in [12] was inactive. Further, the outcome in assay [1], in [2], in assay [3], in [4] and in [6] was inactive. Further, the AC50 in assay [13] was 5.34 nM (active).

Turning to `CCCCC(CC)COC(=O)c1ccc(C(=O)OCC(CC)CCCC)c(C(=O)OCC(CC)CCCC)c1` (configuration not stated), the AC50 in [1] is 100 µM (active) and 11.9 µM (active); in assay [3], 57.8 µM (active). Moreover, the compound was called inactive in [5], in assay [3], in assay [4] and in [6].

Turning to `CCC[CH2][Sn]([Cl])([CH2]CCC)[CH2]CCC`, the compound was classed as inactive in assay [7], in assay [14], in assay [9], in [10] and in [3]. Moreover, the AC50 in [15] is 86.5 nM (active); in [16], 228 nM (active); in assay [17], 159 nM (active); in [11], 84 nM (active); in assay [12], 1540 nM (active).
